Here are results for 21 molecules from PubChem BioAssay (NCATS).

Inconclusive results are not listed. Unmarked numbers belong to inactive results. Activity calls are given as the source filed them. Calls follow the shape of the dose curve; as a rule, active = well fitted curve in the direction sought with a large enough effect; inconclusive = small, poorly fitted or top-dose-only effect, or another doubt; inactive = no such curve, though single readings can be large; an effect the other way counts as inactive or inconclusive.

The target of assay [1] is Rap guanine nucleotide exchange factor 3 (Homo sapiens) (UniProt O95398). Description: Confirmatory qHTS for antagonist of cAMP-regulated guanine nucleotide exchange factor 3 (EPAC1) (AID 1645880). Also: nearly all actives have a fitted effect of over 55% in size. Also: potency is read from the fitted curve at half-maximal effect. The method, boiled down:
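Released BODIPY-GDP fluoresces less than Rap1-bound BODIPY-GDP; the signal is followed at 480/540 nm at 5-min intervals over 30 min, after 5 min at room temperature. Reactions contain 100 nM EPAC1, 250 nM RAP1B-BODIPY-GDP and 50 uM GDP; results are normalized to ATA and DMSO.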
In general terms: In qHTS, concentration-response curves come from the screen itself.

The target is the same in assay [2]. The experiment in a line: Confirmatory qHTS for agonist of cAMP-regulated guanine nucleotide exchange factor 3 (EPAC1) (AID 1645881). Also: nearly all actives have a fitted effect of over 75% in size. Also: potency is read from the fitted curve at half-maximal effect.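 As to activation: EPAC1 catalysed release of BODIPY-GDP from Rap1B seen as fluorescence loss; 100% = effect of cAMP agonist control.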
Assay [3] deals with Rap guanine nucleotide exchange factor 4 (Homo sapiens) (UniProt Q8WZA2). Description: Confirmatory qHTS for agonist of cAMP-regulated guanine nucleotide exchange factor 4 (EPAC2) (AID 1645884).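 Also: nucleotide exchange releases bodipy-GDP from Rap1 and this lowers its fluorescence; nearly all actives have a fitted effect of over 65% in size.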 Also: potency is read from the fitted curve at half-maximal effect. As to activation: % is scaled to controls: 0 for no effect and ±100 for the full control effect.
For assay [4] the target is unchanged. Description: Confirmatory qHTS for antagonist of cAMP-regulated guanine nucleotide exchange factor 4 (EPAC2) (AID 1645885). Also: nearly all actives have a fitted effect of over 25% in size. Also: potency is read from the fitted curve at half-maximal effect. As to activity change, negative = inhibition: % is scaled to controls: 0 for no effect and ±100 for the full control effect.
Assay [5] deals with Rap guanine nucleotide exchange factor 3 (Homo sapiens) (UniProt O95398). Description: Counterscreen qHTS for antagonist of cAMP-regulated guanine nucleotide exchange factor 3 (EPAC1) (AID 1645888). Also: % of control where 0% means no effect. The method, boiled down: (§1)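 Measured: fluorescence of BODIPY-GDP bound to Rap1B, which falls as exchange proceeds. Conditions include 50 uM competing GDP, 5 and 30 min reads, and a later cAMP challenge for antagonist detection.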
In general terms: Counterscreens check selectivity or assay interference.

For assay [6] the target is unchanged. The experiment in a line: Counterscreen qHTS for agonist of cAMP-regulated guanine nucleotide exchange factor 3 (EPAC1) (AID 1645889). Also: nearly all actives have a fitted effect of over 40% in size. Also: potency is read from the fitted curve at half-maximal effect. As to activation: % of control where 0% means no effect. The method, boiled down:
as §1

Chain of Rap guanine nucleotide exchange factor 3 (Homo sapiens) (O95398 whole entry, looked up): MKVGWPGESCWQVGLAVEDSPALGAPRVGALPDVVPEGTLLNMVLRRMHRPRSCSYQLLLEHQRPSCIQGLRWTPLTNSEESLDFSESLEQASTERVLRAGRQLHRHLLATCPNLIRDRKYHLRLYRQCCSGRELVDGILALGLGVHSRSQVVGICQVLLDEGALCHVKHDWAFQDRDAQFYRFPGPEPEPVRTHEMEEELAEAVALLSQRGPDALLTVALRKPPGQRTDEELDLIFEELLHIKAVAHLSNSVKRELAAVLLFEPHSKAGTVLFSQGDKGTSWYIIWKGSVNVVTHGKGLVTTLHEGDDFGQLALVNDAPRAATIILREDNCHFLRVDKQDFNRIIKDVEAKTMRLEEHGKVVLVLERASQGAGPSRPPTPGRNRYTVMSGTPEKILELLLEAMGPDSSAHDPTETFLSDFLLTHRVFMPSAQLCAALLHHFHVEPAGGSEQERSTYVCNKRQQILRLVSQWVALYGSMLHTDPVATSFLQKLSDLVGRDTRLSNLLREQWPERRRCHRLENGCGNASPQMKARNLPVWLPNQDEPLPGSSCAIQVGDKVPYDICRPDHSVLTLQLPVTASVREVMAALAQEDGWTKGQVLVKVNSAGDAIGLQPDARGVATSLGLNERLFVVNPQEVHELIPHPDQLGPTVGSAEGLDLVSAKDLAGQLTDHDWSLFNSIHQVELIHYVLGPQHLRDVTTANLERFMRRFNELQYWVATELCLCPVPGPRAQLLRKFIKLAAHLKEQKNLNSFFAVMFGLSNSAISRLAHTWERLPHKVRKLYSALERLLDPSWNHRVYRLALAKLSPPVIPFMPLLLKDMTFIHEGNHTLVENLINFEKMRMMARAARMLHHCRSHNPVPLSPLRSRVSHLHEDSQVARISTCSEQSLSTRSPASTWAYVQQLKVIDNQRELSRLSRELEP
Chain of Rap guanine nucleotide exchange factor 4 (Homo sapiens) (Q8WZA2 whole entry, looked up): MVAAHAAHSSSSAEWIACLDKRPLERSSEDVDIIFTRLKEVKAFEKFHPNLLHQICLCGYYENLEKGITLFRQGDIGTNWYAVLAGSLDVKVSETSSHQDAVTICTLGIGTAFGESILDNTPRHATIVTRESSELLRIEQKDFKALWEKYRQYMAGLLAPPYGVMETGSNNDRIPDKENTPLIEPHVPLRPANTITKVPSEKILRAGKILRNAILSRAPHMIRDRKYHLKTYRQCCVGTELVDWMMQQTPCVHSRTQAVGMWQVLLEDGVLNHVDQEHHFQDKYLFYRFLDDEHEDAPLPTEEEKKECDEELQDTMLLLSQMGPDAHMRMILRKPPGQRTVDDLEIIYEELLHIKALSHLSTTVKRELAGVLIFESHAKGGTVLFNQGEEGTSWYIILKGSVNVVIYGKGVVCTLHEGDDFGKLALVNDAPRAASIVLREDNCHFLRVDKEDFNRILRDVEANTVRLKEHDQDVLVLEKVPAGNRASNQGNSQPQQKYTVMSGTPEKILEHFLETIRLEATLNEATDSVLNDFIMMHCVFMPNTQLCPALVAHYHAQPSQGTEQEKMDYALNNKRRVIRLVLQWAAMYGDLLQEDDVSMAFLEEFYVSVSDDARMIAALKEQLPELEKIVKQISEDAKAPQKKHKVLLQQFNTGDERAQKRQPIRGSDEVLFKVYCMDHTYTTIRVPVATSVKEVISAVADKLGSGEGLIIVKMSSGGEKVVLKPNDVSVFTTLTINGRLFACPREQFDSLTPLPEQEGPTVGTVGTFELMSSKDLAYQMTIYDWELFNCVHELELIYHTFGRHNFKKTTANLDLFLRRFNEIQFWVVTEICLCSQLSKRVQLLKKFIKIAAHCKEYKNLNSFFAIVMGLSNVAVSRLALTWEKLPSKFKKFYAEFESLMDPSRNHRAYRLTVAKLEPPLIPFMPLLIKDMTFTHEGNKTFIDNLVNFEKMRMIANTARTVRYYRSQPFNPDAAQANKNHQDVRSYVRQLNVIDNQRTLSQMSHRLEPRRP

Consider `CCOc1ccccc1NC(=O)COC(=O)c1ccc(S(=O)(=O)N2CCCC2)cc1`, for which the Potency result in assay [1], in assay [2], in assay [3], in assay [4], in assay [5] and in assay [6] was “inactive” throughout.
As for `COc1ccc(CN2C(=O)c3cccnc3C2Nc2cc(Cl)c(OC)cc2OC)cc1` (stereo unspecified), the Potency in assay [1] was 75.7 µM (active). Moreover, the Potency entry in assay [2], in assay [3], in assay [4], in assay [5] and in assay [6] was “inactive” in each case.
Turning to `COC(=O)c1cn(C(=O)c2cc(OC)c(OC)c(OC)c2)c2ccccc12`, the Potency result in assay [1], in assay [2], in assay [3], in assay [4], in assay [5] and in assay [6] was “inactive” each time.
For `COc1ccc(/C=C/C(=O)c2ccncc2)c2ccccc12`, the Potency entry in assay [1], in assay [2] and in assay [4] was “inactive” throughout. Moreover, the activation in assay [3] was -6.66% [at 17.1 µM, percent relative to cAMP agonist control]; in assay [6], 15.3% [at 30.8 µM]. The activity change, negative = inhibition in assay [5] was -0.831% [at 30.8 µM].
Take `O=S1(=O)CCN2C(Cc3ccc(SC(F)F)cc3)=CSC2=N1`: the Potency result in assay [1], in assay [2], in assay [3], in assay [4], in assay [5] and in assay [6] was “inactive” throughout.
As to `Cc1ccc(OCC(=O)Nc2ccccc2N2CCCC2)c(C)c1`, the Potency result in assay [1], in assay [2], in assay [3], in assay [4], in assay [5] and in assay [6] was “inactive” in each case.
For the molecule `Cc1cc2ccccn2c1C(=O)c1ccccc1F`, the Potency entry in assay [1], in assay [2] and in assay [4] was “inactive” in each case. The activation in assay [3] is 3.67% [at 17.1 µM, percent relative to cAMP agonist control]; in assay [6], 21.5% [at 30.8 µM]. Besides, in assay [5], the activity change, negative = inhibition is -3.01% [at 30.8 µM].
For `COc1ccc(N2CCN(C(=O)c3sc4nc(-c5ccc(F)cc5)cn4c3C)CC2)cc1`, the Potency entry in assay [1], in assay [2], in assay [3], in assay [4], in assay [5] and in assay [6] was “inactive” each time.
With `COc1cccc(C2=NN(C(C)=O)C(c3cccs3)C2)c1` (stereo unspecified), the Potency result in assay [1], in assay [2], in assay [3], in assay [4], in assay [5] and in assay [6] was “inactive” each time.
For the molecule `COC(=O)CSc1nc(C)cc(Oc2ccccc2)n1`, the Potency result in assay [1], in assay [2], in assay [3], in assay [4], in assay [5] and in assay [6] was “inactive” throughout.
For `Nc1c(C(=O)c2ccccc2)sc2nsc(SCCN3CCCC3)c12`, the Potency entry in assay [1] and in assay [5] was “inactive” in each case. In addition, the Potency is 100 µM (active) in assay [2], 100 µM (active) in assay [3], 84.9 µM (active) in assay [4] and 39.8 µM (active) in assay [6].
On to `O=C(Nc1cc(C(=O)Nc2ccccc2C(=O)O)cc(C(=O)Nc2ccccc2C(=O)O)c1)c1ccccc1`, for which, in assay [1], the Potency is 2.24 µM (active). Further, the Potency result in assay [2] and in assay [4] was “inactive” in each case. Also, the activation in assay [3] was 5.98% [at 17.1 µM, percent relative to cAMP agonist control]; in assay [6], 19.7% [at 30.8 µM]. Further, in assay [5], the activity change, negative = inhibition is 11.5% [at 30.8 µM].
With `CCc1cc(C(=O)c2ccc(OC)cc2)c(NC(=O)CC(C)(C)CC(=O)O)s1`, the Potency entry in assay [1], in assay [2], in assay [3], in assay [4], in assay [5] and in assay [6] was “inactive” throughout.
For the molecule `COC(=O)c1c(SC)nc2ccccc2c1OCc1cc(C)ccc1C`, the Potency entry in assay [1], in assay [2], in assay [3], in assay [4], in assay [5] and in assay [6] was “inactive” in each case.
As to `CN(C)c1ccc(/C=C/C(=O)c2ccc3c(c2)OCO3)cc1`, the Potency entry in assay [1] and in assay [5] was “inactive” each time. Moreover, the Potency in assay [2] is 112 µM (active); in assay [3], 112 µM (active); in assay [4], 37.9 µM (active); in assay [6], 79.4 µM (active).
Consider `COc1ccc(/C=C2/SC(=S)N(NS(=O)(=O)c3ccccc3)C2=O)cc1`, for which, in assay [1], the Potency is 39.8 µM (active). The Potency entry in assay [2] and in assay [4] was “inactive” throughout. The activation in assay [3] was -0.663% [at 17.1 µM, percent relative to cAMP agonist control]; in assay [6] it was -1.02% [at 30.8 µM]. The activity change, negative = inhibition in assay [5] was -9.92% [at 30.8 µM].
As to `CCc1cccc(C)c1NC(=O)c1cc2ccccc2o1`, the Potency result in assay [1], in assay [2], in assay [3], in assay [4], in assay [5] and in assay [6] was “inactive” throughout.
For `CCOC(=O)c1cnc2ccccc2c1Nc1cccc(OC)c1`, the Potency entry in assay [1], in assay [2], in assay [3], in assay [5] and in assay [6] was “inactive” each time. Further, in assay [4], the outcome was “inactive [at 12.7 µM]”.
In the case of `O=C(CSc1nnc(CCc2ccccc2)n1-c1ccc(Cl)cc1)NCc1ccccc1`, the Potency result in assay [1], in assay [2], in assay [3], in assay [4], in assay [5] and in assay [6] was “inactive” in each case.
For `CCOC(=O)C1CCCN(C(=O)C(C)(C)Oc2ccc(Cl)cc2)C1` (stereo unspecified), the Potency result in assay [1], in assay [2], in assay [3], in assay [4], in assay [5] and in assay [6] was “inactive” throughout.
`O=C(Nc1cccc(Cl)c1)OC1CCCCc2cccnc21` (stereo unspecified): the Potency result in assay [1], in assay [2] and in assay [4] was “inactive” throughout. In addition, the activation in assay [3] is 5.07% [at 17.1 µM, percent relative to cAMP agonist control]; in assay [6] it was 25.6% [at 30.8 µM]. Also, the activity change, negative = inhibition in assay [5] was -21.2% [at 30.8 µM].
